Reference: PubChem BioAssay (NCI)
This is part of a sample that, as a whole, favours compounds with a hit. Of some 83,000 tested, about 20% had one in any assay.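 Compound tested at a single concentration for 48 hours in 96-well plates; a percent growth value below 10 was scored as active.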 Unmarked numbers belong to inactive results. The source made the active and inactive calls.

What was measured:
Test in all cases: NCI-60 one-dose screen, 48 h (100 = growth as untreated, 0 = no growth, -100 = all killed)
Conditions in all cases: 10 µM unless noted
[1] = tested on: SK-MEL-2 melanoma
[2] = tested on: EKVX NSCLC
[3] = tested on: SN12C renal
[4] = tested on: UO-31 renal
[5] = tested on: TK-10 renal
[6] = tested on: ACHN renal
[7] = tested on: CAKI-1 renal
[8] = tested on: A498 renal
[9] = tested on: CCRF-CEM leukemia
[10] = tested on: MOLT-4 leukemia

Structure (SMILES) | growth [1] | growth [2] | growth [3] | growth [4] | growth [5] | growth [6] | growth [7] | growth [8] | growth [9] | growth [10]
c1ccc(C2CC(c3cccc(Nc4ccncc4)c3)=NN2c2ccccc2)cc1 (stereo not given) | 103% | 91.4% | 77.9% | 70.3% | 98.9% | 90.1% | 61.8% | 83.2% | 56.9% | 18%
CN(C)Cc1c(-c2ccccc2)[nH]c2ccccc12 | 108% | 92.3% | 99.4% | 100% | 102% | 106% | 101% | 75.7% | 86.5% | 99.4%
O=C(NCCN1CCOCC1)OCc1nc2nc(Cl)nc(N3CCOCC3)c2[nH]1 | 18.9% | 95.2% | 29.2% | 39.6% | 71% | 33.1% | 25.2% | -8.24% (active) | 5.93% (active) | 19%
COC(=O)Nc1ccc(NC(=O)OC)cc1 | 88.5% | 103% | 104% | 87.6% | 94.4% | 115% | 93.4% | 97.2% | 68.1% | 100%
CN1CCN(Cc2ccc(NC(=O)c3cncc(C#Cc4cnccc4C(F)(F)F)c3)cc2C(F)(F)F)CC1 | 73.4% | 87.6% | 75.7% | 67.2% | 109% | 75.8% | 93.8% | 78.4% | 82.9% | 45.7%
CCCCCCCCCCCCC1CCC/C=C\CCC(=O)O1 (stereo not given) | 96.2% | 97.1% | 105% | 90.4% | 97.7% | 107% | 111% | 117% | 76.4% | -8.63% (active)
COc1cc(NCC(O)CN(CC(C)C)CC(C)C)c2nc(C)ccc2c1 (stereo not given) | 99% | 79.8% | 92.3% | 66.9% | 105% | 89.4% | 74.1% | 86.2% | 115% | 78%
Cn1c(=O)c2[nH]c(CCCc3nc4c([nH]3)c(=O)n(C)c(=O)n4C)nc2n(C)c1=O | 109% | 113% | 103% | 102% | 118% | 103% | 108% | 142% | 124% | 136%
COc1ccc(-c2nc(N=Nc3c(O)[nH]c4ccccc34)nc(N3CCOCC3)c2C#N)cc1 | 77.9% | 74.5% | 73.3% | 84.8% | 71.5% | 25% | 43.3% | 67.4% | 75.5% | 80.8%
COc1cnccc1-c1nc2ccc3[nH]ncc3c2c2c1CCCC2 | 81.2% | 18.2% | 62.4% | 29.4% | 60.7% | 37.6% | 18% | 13.2% | 16.4% | 28.2%
CN1CCN(c2cnc(C(=O)Nc3cc(F)cc4cccnc34)cn2)CC1 | 94.8% | 45.5% | 62.2% | 43% | 69.3% | 26.5% | 57.3% | 75.7% | 35.6% | 23.5%
CC[C@H](C)[C@@H]1NC(=O)[C@H](Cc2ccc(O)cc2)N(C)C(=O)[C@H](Cc2ccccc2)NC(=O)CN(C)C(=O)[C@@H]2CCCN2C(=O)[C@@H](Cc2ccccc2)N(C)C(=O)[C@H](CC(C)C)NC1=O | -50.4% (active) | -3.63% (active) | -13.7% (active) | 44.4% | 6.34% (active) | 4.52% (active) | 11.4% | -3.73% (active) | -7.96% (active) | 2.71% (active)
O=C(N/N=C/c1cccnc1)c1ccccc1Nc1cccc(C(F)(F)F)c1 | 101% | 89.2% | 159% | 76.4% | 97.2% | 100% | 79.6% | 75.6% | -52.4% (active) | 62.7%
Clc1ccc(N2N=C(c3cccc(Nc4ccncc4)c3)CC2c2ccc3c(c2)OCO3)cc1 (stereo not given) | 94.4% | 74.8% | 62.6% | 41.9% | 83.5% | 41.6% | 10% | 69.7% | 5.74% (active) | 2.58% (active)
CCN(CC)CCSCCCNc1c(C)cnc2cc(Cl)ccc12 | 143% | 87.4% | 82.7% | 54.9% | 118% | 94.6% | 90.5% | 71.4% | 80.6% | 70.4%
O=C(Nc1ccc2ncnc(Nc3ccc(Oc4cccc(F)c4)c(Cl)c3)c2c1)c1ccc(CNCCO)cc1 | 94.2% | 47.9% | 48.6% | 73.9% | 57.1% | 28.8% | 55.4% | 71.6% | -19.9% (active) | -0.727% (active)
CC1=CC[C@@H]2CC[C@]3(C)[C@H](CC[C@@H]4[C@@]5(C)CCCNC(C)(C)[C@@H]5CC[C@]43C)[C@H]2[C@@H]1C | 94.6% | 84.5% | 48.3% | 55.7% | 80.5% | 8.91% (active) | 30.4% | 60.2% | 5.21% (active) | -8.43% (active)
Cn1ncc2c(Nc3ccccc3Cl)nc(Cl)nc21 | 123% | 89.8% | 92% | 101% | 119% | 95.6% | 99.9% | 178% | 104% | 125%
CCN(CC)CCCC(C)Nc1c2c(nc3ccc(OC)cc13)CCCC2 (stereo not given) | 128% | 91.2% | 84.4% | 76.6% | 111% | 96.4% | 93.7% | 73.5% | 95.5% | 94.7%
COc1ccc(C(O)c2cc3c(N)c(C(=O)Nc4ccc(Cl)cc4)sc3nc2C)cc1 (stereo not given) | 37.1% | 37% | 34.6% | 37% | 42.4% | 35.6% | 25.2% | -5.66% (active) | 8.15% (active) | 15.5%
COc1ccc(NC(=O)c2sc3nc(C)c(C(=O)CCc4cccc(OC)c4)cc3c2N)cc1 | 53.2% | 82.8% | 73% | 51% | 85.4% | 95.2% | 71% | 19.2% | 65.4% | 48.1%
Cc1cc(NC(=O)c2cnc(N3CCN(CCOCCOCCOCCOCCC(=O)N[C@H](C(=O)N4C[C@H](O)C[C@H]4C(=O)N[C@@H](C)c4ccc(-c5scnc5C)cc4)C(C)(C)C)CC3)cn2)c2ncccc2c1 | -17.8% (active) | 60% | -2.01% (active) | 75.8% | 69.3% | 37.9% | 42.9% | 78.6% | -1.88% (active) | 1.53% (active)
CC(C)(O)C1CCCN1C(=O)c1ccccc1I (stereo not given) | 132% | 97.7% | 95% | 82.7% | 107% | 105% | 88.2% | 73.6% | 41.1% | -67.6% (active)
Brc1ccc(C2CC(c3cccc(Nc4ccncc4)c3)=NN2c2ccccc2)cc1 (stereo not given) | 102% | 95.7% | 81.2% | 74.6% | 94.4% | 91.3% | 81.1% | 80.2% | 63.2% | 47.3%
O=C1NC(=S)NC(=O)C1=Cc1cn(Cc2ccccn2)c2ccccc12 | 89.7% | 84.7% | 66.6% | 59.2% | 72.7% | 82.2% | 7.91% (active) | -86.4% (active) | 31.3% | 66%
CC(=O)c1c[nH]c2ccc(-c3ccnc(Nc4ccc(NC(=O)c5cccc(F)c5)c(CN5CCOCC5)c4)n3)cc12 | -15.6% (active) | -24.1% (active) | -4.7% (active) | 2.38% (active) | 1.22% (active) | -12.1% (active) | -1.58% (active) | -62.8% (active) | 2.24% (active) | 1.65% (active)
